Test results as given in PubChem BioAssay AID1159580 (chemical genetic matrix, 2015).
Values joined by “and” are separate entries in the source; they are usually repeats but may differ in a detail not shown here. Identical values can stand only once. About 2,000 (36%) of roughly 5,500 compounds were called active. Not shown: some 18% with an inconclusive outcome. Rule as the data show it: active = normalized growth mostly below about 0.91 (no sharp cut-off); inconclusive = no clear call, values can overlap the other calls; inactive = mostly above about 0.92. The list shows a part of the results.

Assay: chemical genetic growth profiling, strain panel (AID 1159580);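 also: tested at 20 µM; growth read once vehicle control cultures reached saturation at 30 °C; 1 = growth at the plate median or of vehicle wells; lower values mean less growth of the strain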
Details: S. cerevisiae deletion strains, growth OD

Measured: normalized growth

CC(Oc1ccccc1)C(=O)N[C@@H]1C(=O)N2[C@@H]1SC(C)(C)[C@@H]2C(=O)O (some centres not stated)
inactive: locus YAL013W, strain DEP1, hits give low values 1.01 | locus YAL021C, strain ccr4, hits give low values 1 | locus YAL026C, strain drs2, hits give low values 1.01 | locus YAL030W, strain snc1, hits give low values 0.987 | locus YBL061C, strain skt5, hits give low values 1 | locus YBR009C, strain hhf1, hits give low values 0.997 | locus YBR021W, strain FUR4, hits give low values 0.999 | locus YBR023C, strain chs3, hits give low values 0.998 | locus YBR171W, strain sec66, hits give low values 0.984 | locus YBR229C, strain ROT2, hits give low values 1.01 | locus YBR231C, strain swc5, hits give low values 0.995 | locus YBR279W, strain paf1, hits give low values 1.01 | locus YCL011C, strain gbp2, hits give low values 0.988 | locus YCL016C, strain dcc1, hits give low values 0.988 | locus YCL029C, strain bik1, hits give low values 1.04 | locus YCL061C, strain MRC1, hits give low values 0.998 | locus YCL069W, strain vba3, hits give low values 0.981 | locus YCR088W, strain abp1, hits give low values 0.995 | locus YDL005C, strain med2, hits give low values 0.999 | locus YDL035C, strain GPR1, hits give low values 1.01 | locus YDL040C, strain nat1, hits give low values 0.995 | locus YDL074C, strain BRE1, hits give low values 1.01 | locus YDL101C, strain DUN1, hits give low values 1.02 | locus YDL134C, strain PPH21, hits give low values 1.02 | locus YDL185W, strain tfp1, hits give low values 1.02 | locus YDL192W, strain arf1, hits give low values 1.02 | locus YDR001C, strain nth1, hits give low values 0.994 | locus YDR069C, strain doa4, hits give low values 1 | locus YDR101C, strain arx1, hits give low values 1.01 | locus YDR137W, strain rgp1, hits give low values 1 | locus YDR150W, strain NUM1, hits give low values 1.01 | locus YDR159W, strain sac3, hits give low values 1.02 | locus YDR162C, strain NBP2, hits give low values 1.02 | locus YDR195W, strain ref2 1 | locus YDR297W, strain sur2, hits give low values 0.994 | locus YDR318W, strain mcm21, hits give low values 1.03 | locus YDR334W, strain swr1, hits give low values 0.995 | locus YDR335W, strain msn5, hits give low values 0.996 | locus YDR388W, hits give low values 1.02 | locus YDR392W, strain spt3, hits give low values 0.947 | locus YDR502C, strain sam2, hits give low values 1.01 | locus YEL003W, strain gim4, hits give low values 0.993 | locus YEL037C, strain rad23, hits give low values 0.997 | locus YEL061C, strain CIN8 (second series), hits give low values 0.988 | locus YEL061C, strain CIN8, hits give low values 1.01 | locus YER015W, strain faa2, hits give low values 1 | locus YER016W, strain bim1, hits give low values 1 | locus YER110C, hits give low values 1.03 | locus YER111C, strain swi4, hits give low values 1.01 | locus YER155C, strain BEM2 (second series), hits give low values 0.994 | locus YER155C, strain BEM2, hits give low values 0.998 | locus YER167W, strain BCK2, hits give low values 1.01 | locus YFR010W, strain ubp6, hits give low values 0.997 | locus YGL078C, strain dbp3, hits give low values 1.02 | locus YGL086W, strain mad1, hits give low values 1.01 | locus YGL167C, strain pmr1, hits give low values 0.999 | locus YGL173C, strain kem1, hits give low values 1.01 | locus YGL227W, strain vid30, hits give low values 0.988 | locus YGL240W, strain doc1, hits give low values 1 | locus YGL248W, strain PDE1, hits give low values 1.01 | locus YGL253W, strain hxk2, hits give low values 0.994 | locus YGR078C, strain PAC10, hits give low values 1.01 | locus YGR135W, strain pre9, hits give low values 1.02 | locus YGR229C, strain SMI1, hits give low values 0.999 | locus YGR252W, strain gcn5, hits give low values 0.994 | locus YHR013C, strain ard1, hits give low values 0.984 | locus YHR027C, strain rpn1, hits give low values 0.999 | locus YHR030C, strain SLT2, hits give low values 1.01 and 1.04 | locus YHR079C, strain IRE1 (second series), hits give low values 1.02 | locus YHR079C, strain IRE1, hits give low values 0.999 | locus YHR094C, strain hxt1, hits give low values 1.02 | locus YHR129C, strain ARP1, hits give low values 1.01 | locus YHR142W, strain chs7, hits give low values 0.979 | locus YHR200W, strain rpn10, hits give low values 1.02 | locus YIL066C, strain RNR3, hits give low values 1.01 | locus YIL073C, strain SPO22, hits give low values 1.06 | locus YIL125W, strain kgd1, hits give low values 1.01 | locus YIR030C, strain dcg1, hits give low values 1.02 | locus YJL092W, strain hpr5, hits give low values 0.993 | locus YJL095W, strain BCK1 (second series), hits give low values 0.995 | locus YJL095W, strain BCK1, hits give low values 1.04 | locus YJL115W, strain asf1, hits give low values 0.999 | locus YJL129C, strain trk1, hits give low values 1 | locus YJL134W, strain LCB3, hits give low values 1.01 | locus YJL154C, strain vps35, hits give low values 0.991 | locus YJL164C, strain tpk1, hits give low values 0.999 | locus YJL166W, strain qcr8, hits give low values 0.986 | locus YJL168C, strain set2, hits give low values 1.02 | locus YJL187C, strain SWE1 (second series), hits give low values 1.02 | locus YJL187C, strain SWE1, hits give low values 0.997 | locus YJR043C, strain POL32, hits give low values 1.01 | locus YJR066W, strain TOR1, hits give low values 0.966
